Sensor-assay potency score (higher = more potent) data for 39 sequences are collected here from the OligoGym collection.
Note: reference of the scale not given here.

For one assay, the target named is C1QTNF1. The experiment in a line: pooled miR-30 sensor sort-seq; sequence = guide strand. The note with it: shRNA.
Regarding TAGAGGTTCACGAACTCCGTGT, the sensor-assay potency score (higher = more potent) was determined as 0.258.

TAGAACTTGCCGGTGAACATGT gave a sensor-assay potency score (higher = more potent) of 0.14.

TAGGTGTCCAGCTCCTCGCTGA: the sensor-assay potency score (higher = more potent) is -0.37.

In turn, TGTATTTTTCATGTTGTTCTTC displayed a sensor-assay potency score (higher = more potent) of 0.442.

As to TTCATGTTGTTCTTCAGCCCTC, the sensor-assay potency score (higher = more potent) is -0.239.

On to TAGGTCTCCTTCTGGTTCCAGG, for which the sensor-assay potency score (higher = more potent) was -0.883.

In turn, TAGCAGTAGAACTTGCCGGTGA displayed a sensor-assay potency score (higher = more potent) of 0.148.

Take TCACAGCAGCGCAAGCACCGGG: the sensor-assay potency score (higher = more potent) was -0.832.

As for TTGTTCTTCAGCCCTCTCGGCA, the sensor-assay potency score (higher = more potent) was -1.05.

In turn, AAGATAGTGATGTTGATCTGGG registered a sensor-assay potency score (higher = more potent) of -0.107.

TTGGAGGCCTCGATCTCCGCGG registered a sensor-assay potency score (higher = more potent) of -1.29.

For TCGATCTCCGCGGTCACCCTTC, the sensor-assay potency score (higher = more potent) was -1.09.

The target in another assay is C1orf101. The description is as above. The note with it: shRNA.
In turn, TAACTTAATAGTACTTCTGGTA registered a sensor-assay potency score (higher = more potent) of -0.353.

TCTAACTTAATAGTACTTCTGG registered a sensor-assay potency score (higher = more potent) of 0.677.

In turn, TTCATGTAAACAACCACTCTGT gave a sensor-assay potency score (higher = more potent) of 0.256.

Regarding TTGACTTCCATGTCTGTGCTTC, the sensor-assay potency score (higher = more potent) worked out at 0.808.

In the case of TAACTCTATAGTACCACAGAAA, the sensor-assay potency score (higher = more potent) was -1.26.

Sequence TTGTATTGTGCCATCATCCAAA registered a sensor-assay potency score (higher = more potent) of -0.463.

TTGGTTTCCTCTAATCTCCTTT yielded a sensor-assay potency score (higher = more potent) of 0.267.

In turn, TAAAAACACAGCAATCTCCAGA came in with a sensor-assay potency score (higher = more potent) of -0.0485.

In the case of TTGATAGATTTCCATGTCCTGC, the sensor-assay potency score (higher = more potent) is -1.09.

Take TTGAATATTCACTAGGTCGAAA: the sensor-assay potency score (higher = more potent) is -0.467.

Sequence TAGTGCATCATCTTTTGTCATT registered a sensor-assay potency score (higher = more potent) of -1.07.

The sequence TAAACAACCACTCTGTGCCATA came in with a sensor-assay potency score (higher = more potent) of -0.921.

A further assay addresses C1orf105. The description is as above. The note with it: shRNA.
In turn, TTCATTTCTTGACATGTGGAGC yielded a sensor-assay potency score (higher = more potent) of -1.06.

For TTTTCATTTCTTGACATGTGGA, the sensor-assay potency score (higher = more potent) is -0.589.

TAAGCCAAGGAATCTTGTCAAA: the sensor-assay potency score (higher = more potent) was -1.39.

As to TAGTGAATGTTTTCTGTTGGGA, the sensor-assay potency score (higher = more potent) is 0.127.

AACATCTGGAACTTGAAACAAA: the sensor-assay potency score (higher = more potent) was -0.678.

With TTGCCTATTGGTTCCTTTCTGG, the sensor-assay potency score (higher = more potent) worked out at 0.0888.

For the sequence TATAACTCATACAATTCTCAAA, the sensor-assay potency score (higher = more potent) was -1.37.

For TTTCATTTCTTGACATGTGGAG, the sensor-assay potency score (higher = more potent) worked out at 0.0387.

TTTGGGTTGATGAAGACTCATT gave a sensor-assay potency score (higher = more potent) of -1.17.

Sequence TACAATTCTCAAAGGATGCTTT registered a sensor-assay potency score (higher = more potent) of -0.234.

TTCTGGGCAAGGAAGAACGTTG had a sensor-assay potency score (higher = more potent) of -0.752.

With TTGACATGTGGAGCACAGCTGT, the sensor-assay potency score (higher = more potent) is -0.883.

The target in another assay is C1orf106. The assay is described as above. The note with it: shRNA.
For the sequence TTATTGAAGTATTTAGCACTAA, the sensor-assay potency score (higher = more potent) was -0.34.

TAGAACCAGAGCACAGAGCGTT registered a sensor-assay potency score (higher = more potent) of -0.706.

Regarding TAAAACATAATCATATCACAGG, the sensor-assay potency score (higher = more potent) is -0.615.
